This is part of a sample that, as a whole, favours compounds with a hit. Of some 79,000 tested, about 15% had one in any assay. Unmarked numbers belong to inactive results. Calls of active or inactive are those of the source. Cut-off read from the data, not from the text of the source: active = growth inhibition above about 70%; inactive = the rest.
Assays:
[1] = NCI Yeast Anticancer Drug Screen. Data for the rad50 strain (AID 155);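 note: 0% = growth of vehicle-only cultures of the same strain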; conditions: S. cerevisiae rad50 strain growth inhibition, stronger effect = higher value; at 50.0 µM unless noted
Summary of the method: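 DNA repair mutant yeast, compound exposure, growth read-out; inhibition is taken relative to vehicle.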

[2] = NCI Yeast Anticancer Drug Screen. Data for the mec2-1 strain (AID 157); conditions: S. cerevisiae mec2-1 strain, stronger effect = higher value; at 50.0 µM unless noted
Summary of the method: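 Cells of the genetically defined mec2-1 yeast strain are incubated with test compound. Inhibition of growth is calculated against vehicle-treated controls.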

[3] = NCI Yeast Anticancer Drug Screen. Data for the sgs1 mgt1 strain (AID 161);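 note: 0% = growth of cultures given vehicle only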; conditions: S. cerevisiae sgs1 mgt1 strain, stronger effect = higher value; at 50.0 µM unless noted
Summary of the method: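 Read-out: growth inhibition vs vehicle controls. Cells: mutant yeast strain deficient in DNA damage repair.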

[4] = NCI Yeast Anticancer Drug Screen. Data for the cln2 rad14 strain (AID 165);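 note: 0% = growth equal to vehicle treated cultures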; conditions: S. cerevisiae cln2 rad14 strain, stronger effect = higher value; at 50.0 µM unless noted
Summary of the method: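 The screen exposed genetically defined yeast (cln2 rad14) to test compounds and scored growth inhibition relative to vehicle-treated controls.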

[5] = NCI Yeast Anticancer Drug Screen. Data for the bub3 strain (AID 167); conditions: S. cerevisiae bub3 mutant strain, stronger effect = higher value; at 50.0 µM unless noted
Summary of the method: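 In this screen, a yeast mutant lacking normal mitotic checkpoint function is challenged with compound. Relative growth versus vehicle gives the inhibition value.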

[6] = NCI Yeast Anticancer Drug Screen. Data for the mlh1 rad18 strain (AID 175); conditions: S. cerevisiae mlh1 rad18 strain growth inhibition, stronger effect = higher value; at 50.0 µM unless noted
Summary of the method: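 Compound-treated yeast growth, normalised to vehicle controls. Strain bears defined DNA repair mutations.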

SMILES	growth inhibition [1] [%]	growth inhibition [2]	growth inhibition [3] [%]	growth inhibition [4]	growth inhibition [5]	growth inhibition [6]
O=C(O)CCC1NC(/C(=C/c2ccccc2O)NC(=O)c2ccccc2)OC1=O (stereo not given)	-0.75	-8.1%	-14.1	-19.1%	-8.25%	-16.1%
CCOC(=O)c1ccc(NC(=O)Nc2cc(Cl)ccc2C)cc1	38.9	8.45%	16.1	6.4%	36.2%	25.4%
Cc1ccccc1S(N)(=O)=O	-17.7	-28.1%	-22.6	-42.2%	-6.95%	3.25%
Cn1cc2c([N+](=O)[O-])cccc2n1	5.35	3.75%	14.7	-4.6%	-0.9%	13.2%
COC(=O)C1=Nc2c(C)nn(-c3ccccc3)c2N=C(c2ccc([N+](=O)[O-])cc2)C1	-18.4	0.6%	-0.55	-67.1%	-34%	10.3%
CN(C)c1ccc(/C=C(\C#N)C(=O)O)cc1	33.8	-12.9%	2.8	11.7%	30.8%	38.2%
CCCCCCCCCCCC	-33.9	25.4%	13.6	-25.9%	37.9%	-9.9%
CC(C)(C)OC(=O)NNS(=O)(=O)CCC(NC(=O)OCc1ccccc1)C(=O)OCc1ccccc1 (stereo not given)	46.7	93.2% (active)	51.1	86.5% (active)	94.5% (active)	95.6% (active)
Cc1ccc(C2=CC=C(c3ccccc3)C2)cc1	-22.1	5.8%	-24.1	58.6%	4.4%	36.6%
ClCCOC1CCCCO1 (stereo not given)	-19	-15.2%	-13.6	6.2%	-5.4%	-5.15%
CCCCN1C(=O)CC2[C@@H]3CCc4cc(OC(C)=O)ccc4C3CC[C@]2(C)C1=O (stereo not given in full)	11.3	4.15%	5.45	26.6%	-7.3%	-0.1%
O=C(O)Cc1ccc(C(=O)O)cc1	21.2	-1.25%	5.8	-13.4%	13.2%	32.8%
Cc1[nH]c2c(ccc3c2ccc2c(=O)c(C)c(C)[nH]c23)c(=O)c1C	-2.05	-7.45%	-4.35	-29%	-0.3%	2.3%
CCOC(=O)/C(Cc1ccc2ccccc2n1)=N/O	-6.35	-26.2%	0.9	-16.8%	13.7%	6.25%
O=C(O)C1CCC(=O)N1Cc1c[nH]c2ccccc12 (stereo not given)	-2.2	-7.4%	-10.2	-0.15%	15.4%	-10.8%
Oc1ccccc1/C=N\N=C\NN/C=N/N=C/c1ccccc1O	-8.1	-0.75%	-4	13.8%	6.4%	5.55%
COc1cc(OC)c(-c2nc3ccccc3c(=O)o2)cc1OC	4.9	1%	-3.65	0.9%	-0.75%	7.75%
Cc1cc([N+](=O)[O-])c(Nc2ccc(C)c(Cl)c2)c([N+](=O)[O-])c1	8.15	36.7%	29.6	-8.05%	52.1%	33.6%
CCCC(=O)N(C(C)C)C(C)C	11.2	22%	12.5	6.6%	8.5%	8.8%
COc1cc(/C=C/c2ccc(N(C)C)cc2)oc(=O)c1	21.5	5.45%	26.6	6.85%	5.65%	0.25%

SMILES	growth inhibition [1] [%]	growth inhibition [2]	growth inhibition [3] [%]	growth inhibition [4]	growth inhibition [5]	growth inhibition [6]
O=C(Cl)C(=O)c1c[nH]c2ccccc12	6.2	-1.95%	-3	1.65%	-33.6%	-12.5%
CCCCCCCCCCCC(=O)NCc1ccc(OC(=O)CCCCCCCCCCC)c(OC)c1	-7.55	-9.8%	-6.3	-34.1%	4.1%	-8.85%
CCC[C@@H]1C(=O)N=C(N)N1C(=O)OCc1ccccc1	18.6	8.4%	7.75	1.8%	-5.8%	2.5%
CN(C)CCNC(=O)Nc1cccc2ccccc12	16	8.35%	-0.8	16.6%	-6.5%	2.25%
CC/C(C)=N\NS(=O)(=O)c1ccc(NC(C)=O)cc1	-5	-14.3%	18.1	20.8%	-33.5%	-0.7%
COc1ccc2[nH]c3ccccc3c(=O)c2c1	12.6	-3.2%	8.8	-66.4%	3%	-6.65%
COc1c2c(cc3c1C(CCCc1ccccc1)N(C)CC3)OCO2 (stereo not given)	22.4	7.6%	30.7	11.5%	9.75%	28.6%
O=C(OC(c1ccccc1)C(c1ccccc1)N1CCOCC1)c1ccc([N+](=O)[O-])cc1 (stereo not given)	54.8	8.3%	55.4	-4.9%	17.1%	54.6%
O=C(CSC(=S)N1CCOCC1)Nc1nc2c(s1)CCCC2	-15.1	-32%	-28.2	2.6%	-1.65%	-16.3%
O=C(O)c1nc2ccccc2nc1C(=O)O	-27.9	-7.65%	-13.4	-17.6%	-7.95%	-3.85%
CC(=O)NC(CCC(C)C)C(=O)O (stereo not given)	-0.05	25.2%	4.75	-13.6%	15.6%	-7.35%
O=C(CCCCl)N1CCCCCC1	-5.25	11.6%	-17.5	-37%	15.1%	5.7%
Cc1ccccc1C(c1ccccc1Cl)[N+](C)(C)C (stereo not given)	35	14.7%	27.1	19.2%	-3.95%	43.1%
CSC(C1c2ccccc2N(c2ccc(C)cc2)c2[nH]c(=O)n(C)c(=O)c21)S(=O)(=O)c1ccc(C)cc1 (stereo not given)	23.1	0%	-21.8	-29%	0.15%	16.6%
N#CCCCCCOCCOCCOCCOCCOCCCCCC#N	12.8	12.9%	-10.2	12.7%	-1.75%	18.6%
CN(C)S(=O)(=O)c1ccccc1C(O)(c1ccccc1)c1ccccc1 (tested in a mixture with another compound)	35.1	8.7%	-7.75	-4.55%	15.2%	32.4%
COC(=O)C(=O)C1CCCC(C)(c2ccccc2)C1 (stereo not given)	-0.1	2.05%	-5.05	0.2%	1.7%	-4.7%
CC(=O)NCCc1ccccc1	-18.2	20.9%	3.2	-19.3%	10%	-0.1%
COc1ccc2cc3n(c(=O)c2c1OC)CCc1cc2c(cc1-3)OCO2	11.9	-20.7%	14.2	25.4%	2.8%	-0.45%
NC(N)=Nc1ccc(-c2ccc(N=C(N)N)cc2)cc1	-9.35	6.4%	0.85	-22.2%	-24.9%	-7.95%

From PubChem BioAssay (NCI)
